ChEMBL document CHEMBL3988442, “University of Dundee, Small-Polar-MMV Screening Library” (2021)
For some assays here: Results with a measured potency or affinity are listed apart.

Assays:
Parameters in all cases: scale not given: direction of the effect not stated beside the values
[1] = target: Protein translocase subunit SecA (Escherichia coli (strain K12)) (UniProt P10408); test: Assay to Identify E. coli SecA ATPase Inhibitors; format: functional; conditions: 30 µM
[2] = target: T1, Ubiquitin-activating enzyme e1, putative (Leishmania donovani (strain BPK282A1)) (UniProt E9BSI1); test: Leishmania donovani Ubiquitin Activating Enzyme (LdE1); format: functional; conditions: 30 µM
T1 sequence (whole entry): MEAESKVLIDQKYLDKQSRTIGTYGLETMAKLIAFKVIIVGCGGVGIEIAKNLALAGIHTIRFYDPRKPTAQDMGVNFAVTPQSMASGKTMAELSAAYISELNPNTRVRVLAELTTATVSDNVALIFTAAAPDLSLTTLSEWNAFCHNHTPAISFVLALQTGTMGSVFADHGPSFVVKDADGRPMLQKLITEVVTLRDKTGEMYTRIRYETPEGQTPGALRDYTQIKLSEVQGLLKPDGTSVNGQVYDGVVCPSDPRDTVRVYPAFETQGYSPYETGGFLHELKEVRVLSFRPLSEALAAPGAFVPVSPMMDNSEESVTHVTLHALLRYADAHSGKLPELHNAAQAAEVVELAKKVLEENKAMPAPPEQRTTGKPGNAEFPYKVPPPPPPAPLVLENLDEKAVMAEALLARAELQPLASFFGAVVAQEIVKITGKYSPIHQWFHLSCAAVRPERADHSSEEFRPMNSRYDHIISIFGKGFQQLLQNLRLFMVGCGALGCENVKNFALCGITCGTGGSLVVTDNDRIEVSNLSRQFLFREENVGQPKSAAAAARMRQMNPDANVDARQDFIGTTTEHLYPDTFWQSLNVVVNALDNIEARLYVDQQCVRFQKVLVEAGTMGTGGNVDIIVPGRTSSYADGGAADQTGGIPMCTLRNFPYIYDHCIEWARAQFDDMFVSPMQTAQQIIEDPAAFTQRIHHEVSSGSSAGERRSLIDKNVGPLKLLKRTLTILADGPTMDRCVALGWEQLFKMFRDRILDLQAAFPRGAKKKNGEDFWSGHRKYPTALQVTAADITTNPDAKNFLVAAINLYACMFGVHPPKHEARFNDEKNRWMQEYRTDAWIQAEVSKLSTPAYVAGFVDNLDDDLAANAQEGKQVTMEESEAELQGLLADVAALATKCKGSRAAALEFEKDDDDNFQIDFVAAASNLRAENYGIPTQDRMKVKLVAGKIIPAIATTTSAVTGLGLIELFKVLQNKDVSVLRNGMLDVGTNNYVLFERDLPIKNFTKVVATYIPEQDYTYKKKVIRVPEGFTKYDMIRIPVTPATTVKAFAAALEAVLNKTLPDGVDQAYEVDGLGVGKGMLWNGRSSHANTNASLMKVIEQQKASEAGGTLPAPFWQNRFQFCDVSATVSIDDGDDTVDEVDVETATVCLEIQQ

[3] = target: Sialic acid-binding Ig-like lectin 9 (Homo sapiens) (UniProt Q9Y336); test: Hs-Siglec9 ALPHAscreen SOP 20170721; conditions: 10 µM
Trypanosoma cruzi = test: Trypanosoma cruzi phosphomannomutase and mannose-1-phosphate guanylyltransferase assay; format: functional; conditions: 10 µM
[4] = target: T2, Arginase-2, mitochondrial (Homo sapiens) (UniProt P78540); test: in vitro enzyme assay to detect the production of urea directly proportional to the activity of Arginase II; format: functional; conditions: 33.3 µM; also: in the data most compounds retested in dose-response had high values
T2 sequence (whole entry): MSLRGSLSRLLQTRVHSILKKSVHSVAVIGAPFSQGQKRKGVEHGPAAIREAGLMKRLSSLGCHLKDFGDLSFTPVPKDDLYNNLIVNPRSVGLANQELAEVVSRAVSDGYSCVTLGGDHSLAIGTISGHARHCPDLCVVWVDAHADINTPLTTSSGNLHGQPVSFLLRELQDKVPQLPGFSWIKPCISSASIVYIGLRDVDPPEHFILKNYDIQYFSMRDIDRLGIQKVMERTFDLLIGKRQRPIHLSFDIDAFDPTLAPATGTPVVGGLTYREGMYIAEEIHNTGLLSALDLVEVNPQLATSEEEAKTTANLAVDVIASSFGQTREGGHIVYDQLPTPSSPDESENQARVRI

[5] = target: T3, Proteasome subunit beta (Trypanosoma cruzi) (UniProt O96673); test: Trypanosoma cruzi proteasome chymotrypsin-like activity (TcProtChymo) assay.; also: in the data most compounds retested in dose-response had high values; format: functional; conditions: 9.37 µM
T3 sequence (whole entry): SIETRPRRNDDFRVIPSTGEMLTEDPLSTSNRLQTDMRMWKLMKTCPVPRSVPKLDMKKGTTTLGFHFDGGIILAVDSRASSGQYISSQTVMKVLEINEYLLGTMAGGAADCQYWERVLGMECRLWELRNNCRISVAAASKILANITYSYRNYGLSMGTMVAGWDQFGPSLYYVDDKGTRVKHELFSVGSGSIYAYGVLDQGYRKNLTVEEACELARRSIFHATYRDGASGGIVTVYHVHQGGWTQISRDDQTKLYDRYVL

Homo sapiens = organism: Homo sapiens; test: To identify inhibition of the IFN signalling (Jak-Stat) pathway via expression of an eGFP reporter gene under the control of an IFN-stimulated response element (ISRE) containing MxA promoter.; format: functional; conditions: 30 µM
[6] = target: T4, Tyrosyl-tRNA synthetase, putative (Trypanosoma cruzi (strain CL Brener)) (UniProt Q4DSP6); test: Trypanosoma cruzi tyrosyl tRNA synthetase (TcYRS) _High Tyrosine SOP; format: functional; conditions: 30 µM; also: in the data most compounds retested in dose-response had high values
T4 sequence (whole entry): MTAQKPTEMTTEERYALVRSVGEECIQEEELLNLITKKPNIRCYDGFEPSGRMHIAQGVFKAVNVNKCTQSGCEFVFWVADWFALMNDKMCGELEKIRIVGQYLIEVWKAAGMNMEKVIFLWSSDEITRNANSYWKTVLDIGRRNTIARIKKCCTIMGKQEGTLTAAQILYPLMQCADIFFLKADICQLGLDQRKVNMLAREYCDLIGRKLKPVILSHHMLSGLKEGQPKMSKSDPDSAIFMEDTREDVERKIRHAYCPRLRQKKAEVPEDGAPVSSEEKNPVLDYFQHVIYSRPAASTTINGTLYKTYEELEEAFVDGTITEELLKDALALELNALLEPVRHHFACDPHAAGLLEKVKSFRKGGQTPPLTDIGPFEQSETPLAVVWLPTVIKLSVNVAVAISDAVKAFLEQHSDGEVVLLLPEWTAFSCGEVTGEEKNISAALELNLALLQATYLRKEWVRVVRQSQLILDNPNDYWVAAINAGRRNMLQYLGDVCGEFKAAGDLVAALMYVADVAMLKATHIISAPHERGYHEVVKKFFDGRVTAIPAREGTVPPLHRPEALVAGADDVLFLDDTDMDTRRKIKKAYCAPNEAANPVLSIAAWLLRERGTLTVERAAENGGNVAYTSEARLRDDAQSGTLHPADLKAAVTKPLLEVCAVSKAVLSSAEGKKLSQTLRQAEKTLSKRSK

[7] = target: T4, Tyrosyl-tRNA synthetase, putative (Trypanosoma cruzi (strain CL Brener)); test: Trypanosoma cruzi tyrosyl tRNA synthetase (TcYRS) SOP; format: functional; conditions: 30 µM
[8] = target: Chromo domain-containing protein 1 (Saccharomyces cerevisiae (strain ATCC 204508 / S288c) (Baker's yeast)) (UniProt P32657); test: ScCHD-1 Enzyme Inhibition Assay; format: functional; conditions: 30 µM; also: in the data most compounds retested in dose-response had high values
Chromo domain-containing protein 1 (Saccharomyces cerevisiae (strain ATCC 204508 / S288c) (Baker's yeast)), sequence (P32657 whole entry, the tested form may be a part): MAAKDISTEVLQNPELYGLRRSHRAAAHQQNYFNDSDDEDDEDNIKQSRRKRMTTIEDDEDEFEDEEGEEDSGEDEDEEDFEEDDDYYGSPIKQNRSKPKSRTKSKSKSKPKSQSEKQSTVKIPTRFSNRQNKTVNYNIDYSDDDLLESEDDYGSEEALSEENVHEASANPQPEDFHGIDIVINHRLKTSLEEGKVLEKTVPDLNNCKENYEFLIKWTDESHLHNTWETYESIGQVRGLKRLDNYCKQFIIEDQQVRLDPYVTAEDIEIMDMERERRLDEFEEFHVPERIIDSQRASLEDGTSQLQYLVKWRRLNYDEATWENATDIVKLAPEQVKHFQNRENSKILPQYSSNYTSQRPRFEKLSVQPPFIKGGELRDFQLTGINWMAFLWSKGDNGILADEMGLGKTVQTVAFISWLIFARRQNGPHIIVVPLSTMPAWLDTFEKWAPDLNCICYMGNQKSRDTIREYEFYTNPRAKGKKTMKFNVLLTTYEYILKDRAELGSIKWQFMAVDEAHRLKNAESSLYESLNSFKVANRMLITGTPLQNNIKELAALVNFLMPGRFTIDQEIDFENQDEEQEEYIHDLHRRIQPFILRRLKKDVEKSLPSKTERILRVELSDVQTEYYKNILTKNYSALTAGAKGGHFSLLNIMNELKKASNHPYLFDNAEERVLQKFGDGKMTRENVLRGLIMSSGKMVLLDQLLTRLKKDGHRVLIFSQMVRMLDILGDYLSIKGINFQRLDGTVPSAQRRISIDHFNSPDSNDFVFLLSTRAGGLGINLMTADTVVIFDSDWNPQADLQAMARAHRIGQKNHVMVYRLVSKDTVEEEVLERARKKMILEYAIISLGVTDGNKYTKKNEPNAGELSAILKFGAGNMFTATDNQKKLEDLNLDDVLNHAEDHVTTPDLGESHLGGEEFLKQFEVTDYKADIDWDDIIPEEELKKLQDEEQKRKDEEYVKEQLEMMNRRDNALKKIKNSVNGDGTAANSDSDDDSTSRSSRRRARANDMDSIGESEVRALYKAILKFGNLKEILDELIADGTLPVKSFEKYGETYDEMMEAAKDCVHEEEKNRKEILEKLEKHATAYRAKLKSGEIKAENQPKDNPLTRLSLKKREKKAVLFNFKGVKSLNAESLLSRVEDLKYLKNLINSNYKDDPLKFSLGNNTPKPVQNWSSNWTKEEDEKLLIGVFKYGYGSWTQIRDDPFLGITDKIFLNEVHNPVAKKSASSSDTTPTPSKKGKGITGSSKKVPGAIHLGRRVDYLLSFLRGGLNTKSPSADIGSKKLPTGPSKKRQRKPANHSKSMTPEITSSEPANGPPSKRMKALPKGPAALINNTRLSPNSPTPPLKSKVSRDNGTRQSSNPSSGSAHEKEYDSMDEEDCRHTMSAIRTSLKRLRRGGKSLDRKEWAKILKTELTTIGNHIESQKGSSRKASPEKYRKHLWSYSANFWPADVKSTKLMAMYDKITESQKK

Protein translocase subunit SecA (Escherichia coli (strain K12)), sequence (P10408 whole entry): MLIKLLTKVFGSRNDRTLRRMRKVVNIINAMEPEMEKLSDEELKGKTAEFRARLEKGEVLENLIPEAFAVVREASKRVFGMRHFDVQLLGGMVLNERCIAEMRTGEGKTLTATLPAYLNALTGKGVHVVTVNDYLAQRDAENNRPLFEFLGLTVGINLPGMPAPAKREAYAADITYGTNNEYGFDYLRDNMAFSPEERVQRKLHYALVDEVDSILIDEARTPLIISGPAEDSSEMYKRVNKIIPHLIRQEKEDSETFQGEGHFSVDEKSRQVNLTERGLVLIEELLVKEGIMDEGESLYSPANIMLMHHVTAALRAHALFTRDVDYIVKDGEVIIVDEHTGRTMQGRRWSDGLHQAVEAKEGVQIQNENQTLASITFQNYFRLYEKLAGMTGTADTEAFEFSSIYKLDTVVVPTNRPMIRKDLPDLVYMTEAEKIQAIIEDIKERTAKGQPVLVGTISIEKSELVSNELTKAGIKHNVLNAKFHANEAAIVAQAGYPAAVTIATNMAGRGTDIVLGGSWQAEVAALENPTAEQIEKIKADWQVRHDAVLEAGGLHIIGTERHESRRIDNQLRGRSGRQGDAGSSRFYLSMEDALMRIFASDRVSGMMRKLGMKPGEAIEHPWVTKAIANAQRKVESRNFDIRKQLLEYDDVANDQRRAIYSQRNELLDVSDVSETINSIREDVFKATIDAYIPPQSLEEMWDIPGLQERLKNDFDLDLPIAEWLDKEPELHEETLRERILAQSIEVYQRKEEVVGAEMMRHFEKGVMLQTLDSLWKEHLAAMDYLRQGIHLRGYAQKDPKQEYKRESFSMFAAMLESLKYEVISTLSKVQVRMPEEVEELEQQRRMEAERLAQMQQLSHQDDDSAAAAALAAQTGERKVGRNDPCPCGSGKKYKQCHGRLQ
Sialic acid-binding Ig-like lectin 9 (Homo sapiens), sequence (Q9Y336 whole entry): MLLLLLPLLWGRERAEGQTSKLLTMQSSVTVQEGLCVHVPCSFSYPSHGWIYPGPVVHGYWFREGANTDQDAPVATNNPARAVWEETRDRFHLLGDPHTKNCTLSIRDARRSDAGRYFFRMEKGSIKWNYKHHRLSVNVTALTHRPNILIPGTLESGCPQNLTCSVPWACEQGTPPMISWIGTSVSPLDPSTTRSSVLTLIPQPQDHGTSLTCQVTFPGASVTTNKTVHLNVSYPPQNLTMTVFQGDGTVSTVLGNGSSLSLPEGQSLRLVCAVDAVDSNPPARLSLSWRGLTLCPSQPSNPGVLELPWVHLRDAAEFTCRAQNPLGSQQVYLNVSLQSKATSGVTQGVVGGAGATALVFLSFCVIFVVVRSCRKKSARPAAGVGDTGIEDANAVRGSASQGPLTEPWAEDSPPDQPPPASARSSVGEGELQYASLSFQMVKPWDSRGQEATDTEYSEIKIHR

SMILES | Percent Effect [1] [%] | Percent Effect [2] [%] | Percent Effect [3] [%] | Percent Effect (Trypanosoma cruzi) [%] | Percent Effect [4] [%] | Percent Effect [5] [%] | Percent Effect (Homo sapiens) [%] | Percent Effect [6] [%] | Percent Effect [7] [%] | Percent Effect [8] [%]
Cc1nc(C)c(C(=O)NCCNc2ncccc2C#N)s1 | -0.152 | 31.2 | 1.1 | 5.41 | -5.94 | 18.4 | 7.44 | 6.86 | 28.2 | -11.7
Cc1c(F)cc(C(=O)O)cc1S(=O)(=O)Nc1ccc2c(c1)OCCO2 | -4.72 | 5.13 | 0.878 | 7.42 | -4.51 | 2.82 | -3.86 | -5.26 | 1.21 | -2.48
NC(=O)C1CCN(C(=O)c2cccc(OCc3cscn3)c2)CC1 | -1.56 | 10.3 | -4.08 | -3.1 | 5.33 | 5.89 | 26.4 | 2.39 | 10.8 | -2.13
CC(C)(C)c1n[nH]c(C2CN(C(=O)CCC3CC3)CCO2)n1 (stereo not given) | -3.72 | 5.13 | -3.95 | 9.86 | -1.23 | 5.38 | -22.9 | 3.35 | 13.2 | -2.58
Cc1ccc(OCC(=O)NS(=O)(=O)c2c(C)noc2C)cc1C | -7.75 | -5.13 | -10.8 | -1.41 | 0.41 | 0.0853 | 17.7 | -5.26 | -6.02 | -0.0938
CCn1nc2c(cc1=O)CN(CC(=O)Nc1nc(C)c(C)s1)CC2 | -0.874 | 0 | 5.55 | -9.7 | 1.84 | 13.3 | 14.5 | 4.9 | 9.41 | -8.07
Cc1cc(CN(C)C(=O)NCC(C)N2CCc3ccccc32)no1 (stereo not given) | -2.85 | -2.6 | 14.4 | 1.31 | -2.25 | -2.46 | -9.63 | 7.84 | 7.06 | 4.85
Cc1ccc(C(=O)N2CCN(CCC(C)(C)C)CC2)c(=O)[nH]1 | -4.94 | 5.13 | 4.25 | -0.845 | -0.82 | -1.79 | 12 | 3.35 | 1.21 | 1.43
CC(C)NC(=O)N1C[C@H]2C[C@H](C(=O)NCc3ccccc3)[C@@H](C1)O2 | -5.17 | -103 | -0.747 | -5.16 | -5.67 | 8.74 | 8.32 | 3.68 | 7.69 | 3.3
Cc1nc(CN2CCC(N(C)Cc3noc(C4CC4)n3)C2)oc1C (stereo not given) | 0.865 | 18.2 | 0.312 | 1.31 | 0.205 | 18.8 | 12.6 | 12.8 | 28.2 | -10.9
c1cnn(Cc2nnc3n2CCCN(CC2CCOCC2)C3)c1 | -8.53 | 1.3 | -2.75 | -3.02 | -2.83 | 3.62 | 1.85 | -0.526 | 5.13 | 2.31
CC(=O)N(Cc1ncc(C)o1)C1CCN(CCCc2cnn(C)c2)C1 (stereo not given) | -1.84 | 18.7 | -5.35 | 1.41 | -3.99 | 26.2 | 2.97 | 4.74 | 12.8 | -12.6
CN1CCCN(c2nccc(-c3c[nH]nc3C3CCCCC3)n2)CC1 | 2.25 | 8 | -4.76 | -6.22 | 1.33 | 24 | 23 | 0.526 | 2.56 | -14.2
CCc1nc(C)c(C(=O)NCCN2CCN(C(C)=O)CC2)s1 | -2.42 | 10.4 | 4.38 | -0.373 | 1.43 | -0.702 | 15.7 | 7.84 | 21.2 | -6.18
c1cnn(CCNCc2csc(-c3ccsc3)n2)c1 | -6.54 | -12.8 | -10.8 | -5.92 | -1.23 | 20.6 | 24.6 | -6.22 | -1.21 | 0.287
CN(Cc1ccc2c(c1)OCCO2)C(=O)Cn1cccnc1=O | -4.28 | 10.7 | -2.28 | 3.41 | 1.33 | 16 | 6.87 | 6.84 | 12.8 | -8.2
O=C1CC2(CCN(CC3CC3)C2)CN1c1ccc2c(c1)OCO2 (stereo not given) | -2.02 | 16.9 | -7.72 | 1.07 | 25.9 | 21.6 | -0.411 | 12.1 | -48.7 | -4.12
Cc1cnn(CC2CCCN2CC(=O)Nc2nc(C)cs2)c1 (stereo not given) | -2 | 7.79 | 11.1 | 0.746 | 5.12 | -1.4 | 2.04 | 12.8 | 21.2 | -5.41
COCCN1C(=O)C[C@@H]2[C@H]1CCN2C(=O)COc1ccccc1 | -4.5 | 6.49 | -2.28 | -3.02 | -4.86 | 15.6 | -17.9 | 2.63 | 10.3 | -1.49
CCOC(=O)CN1CCC2(CC1)CC(=O)c1ccc(OC)cc1O2 | -2.51 | 27.3 | 8.34 | 4.13 | -4.11 | 19.1 | 7.83 | 1.93 | 15 | -11
CC(C(=O)N1CCCC1)N1CCC(c2nccn2CC2CCC2)CC1 (stereo not given) | -7.94 | 0 | -0.943 | -1.07 | 0.35 | 1.71 | 1.41 | 9.04 | 12.2 | 2.51
Cc1ccc(NC(=O)N2C[C@H]3CC[C@@H]2CN(Cc2cscn2)C3)cc1 | -8.89 | 2.7 | 16.7 | 2.42 | 5.25 | 4.45 | 0.0605 | 6.92 | 12.2 | 0.126
COc1cc(C)nc(N2CCN(C(=O)CNC(C)(C)C)CC2)n1 | -1.19 | 5.13 | -1.55 | -1.22 | 4.51 | -3.67 | 19.9 | 0.478 | 8.43 | -2.39
